Results reported in the supplement of paper PMC11001985.
Unmarked numbers belong to inactive results.

What was measured:
Test in all cases: lysine labeling ratio R10:1 (500 µM / 50 µM probe), SILAC-ABPP in living cells; higher = lower intrinsic lysine reactivity toward the probe, active = 2 or less
Settings in all cases: HeLa; probe concentrations 500 vs 50 µM
[1] = molecular target: ACLY (lysine site: K1080) (UniProt P53396)
How it was run: (§1)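 With forward and reverse label swaps, light and heavy SILAC HeLa cells, alive and in PBS at room temperature, were exposed to either 500 µM or 50 µM of an alkyne-tagged lysine probe bearing a disulfide link. After mixing, lysates were clicked to biotin-azide, cut with trypsin, pulled down on neutravidin, freed with DTT, alkylated and analysed on a TIMS-TOF Pro by LC-MS/MS. The per-lysine value R is the median over forward and reverse replicates of the filtered median high-probe/low-probe MS1 peptide ratio. It is capped at 20.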

ACLY (lysine site: K272) = ACLY (lysine site: K272) (UniProt P53396)
How it was run: as §1

ACLY (lysine site: K780) = ACLY (lysine site: K780) (UniProt P53396)
How it was run: as §1

ACLY (lysine site: K836) = ACLY (lysine site: K836) (UniProt P53396)
How it was run: as §1

ACLY (lysine site: K968) = ACLY (lysine site: K968) (UniProt P53396)
How it was run: as §1

ACLY (lysine site: K978) = ACLY (lysine site: K978) (UniProt P53396)
How it was run: as §1

[2] = molecular target: ADAM10 (lysine site: K273) (UniProt O14672)
How it was run: as §1

[3] = molecular target: ADAM10 (lysine site: K410) (UniProt O14672)
How it was run: as §1

[4] = molecular target: ADAM10 (lysine site: K601) (UniProt O14672)
How it was run: as §1

[5] = molecular target: BACE2 (lysine site: K299) (UniProt Q9Y5Z0)
How it was run: as §1

BSG (lysine site: K264) = BSG (lysine site: K264) (UniProt P35613)
How it was run: as §1

CALR (lysine site: K159) = CALR (lysine site: K159) (UniProt P27797)
How it was run: as §1

CALR (lysine site: K360) = CALR (lysine site: K360) (UniProt P27797)
How it was run: as §1

CALR (lysine site: K64) = CALR (lysine site: K64) (UniProt P27797)
How it was run: as §1

CAV1 (lysine site: K47) = CAV1 (lysine site: K47) (UniProt Q03135)
How it was run: as §1

CDC37 (lysine site: K60) = CDC37 (lysine site: K60) (UniProt Q16543)
How it was run: as §1

[6] = molecular target: CSDE1 (lysine site: K307) (UniProt O75534)
How it was run: as §1

CSTB (lysine site: K91) = CSTB (lysine site: K91) (UniProt P04080)
How it was run: as §1

[7] = molecular target: DDX50 (lysine site: K271) (UniProt Q9BQ39)
How it was run: as §1

[8] = molecular target: DDX50 (lysine site: K432) (UniProt Q9BQ39)
How it was run: as §1

GART (lysine site: K251) = GART (lysine site: K251) (UniProt P22102)
How it was run: as §1

[9] = molecular target: HNRNPF (lysine site: K224) (UniProt P52597)
How it was run: as §1

[10] = molecular target: HNRNPF (lysine site: K87) (UniProt P52597)
How it was run: as §1

[11] = molecular target: HNRNPF (lysine site: K98) (UniProt P52597)
How it was run: as §1

[12] = molecular target: HYOU1 (lysine site: K797) (UniProt Q9Y4L1)
How it was run: as §1

[13] = molecular target: ITIH2 (lysine site: K148) (UniProt P19823)
How it was run: as §1

[14] = molecular target: ITIH2 (lysine site: K150) (UniProt P19823)
How it was run: as §1

[15] = molecular target: ITIH2 (lysine site: K190) (UniProt P19823)
How it was run: as §1

[16] = molecular target: LMAN2 (lysine site: K303) (UniProt Q12907)
How it was run: as §1

MDH2 (lysine site: K185) = MDH2 (lysine site: K185) (UniProt P40926)
How it was run: as §1

[17] = molecular target: NCR3LG1 (lysine site: K101) (UniProt Q68D85)
How it was run: as §1

[18] = molecular target: NECTIN2 (lysine site: K97) (UniProt Q92692)
How it was run: as §1

PHB (lysine site: K240) = PHB (lysine site: K240) (UniProt P35232)
How it was run: as §1

[19] = molecular target: PODXL (lysine site: K385) (UniProt O00592)
How it was run: as §1

[20] = molecular target: PODXL (lysine site: K394) (UniProt O00592)
How it was run: as §1

[21] = molecular target: PODXL (lysine site: K418) (UniProt O00592)
How it was run: as §1

[22] = molecular target: PODXL (lysine site: K422) (UniProt O00592)
How it was run: as §1

[23] = molecular target: PODXL (lysine site: K444) (UniProt O00592)
How it was run: as §1

[24] = molecular target: PSMD6 (lysine site: K130) (UniProt Q15008)
How it was run: as §1

[25] = molecular target: PSMD6 (lysine site: K372) (UniProt Q15008)
How it was run: as §1

[26] = molecular target: PTPRK (lysine site: K227) (UniProt Q15262)
How it was run: as §1

[27] = molecular target: PTPRK (lysine site: K244) (UniProt Q15262)
How it was run: as §1

[28] = molecular target: PTPRK (lysine site: K262) (UniProt Q15262)
How it was run: as §1

[29] = molecular target: PTPRK (lysine site: K394) (UniProt Q15262)
How it was run: as §1

[30] = molecular target: PTPRK (lysine site: K397) (UniProt Q15262)
How it was run: as §1

[31] = molecular target: PTPRK (lysine site: K722) (UniProt Q15262)
How it was run: as §1

[32] = molecular target: SACM1L (lysine site: K483) (UniProt Q9NTJ5)
How it was run: as §1

[33] = molecular target: SLC25A3 (lysine site: K218) (UniProt Q00325)
How it was run: as §1

[34] = molecular target: SLC25A3 (lysine site: K234) (UniProt Q00325)
How it was run: as §1

[35] = molecular target: SLC25A3 (lysine site: K252) (UniProt Q00325)
How it was run: as §1

[36] = molecular target: SLC25A3 (lysine site: K304) (UniProt Q00325)
How it was run: as §1

[37] = molecular target: SLC25A3 (lysine site: K313) (UniProt Q00325)
How it was run: as §1

[38] = molecular target: SNAP23 (lysine site: K64) (UniProt O00161)
How it was run: as §1

[39] = molecular target: TMED10 (lysine site: K145) (UniProt P49755)
How it was run: as §1

TPBG (lysine site: K328) = TPBG (lysine site: K328) (UniProt Q13641)
How it was run: as §1

TPBG (lysine site: K76) = TPBG (lysine site: K76) (UniProt Q13641)
How it was run: as §1

[40] = molecular target: TSPAN14 (lysine site: K132) (UniProt Q8NG11)
How it was run: as §1

[41] = molecular target: UniProt P08729 (lysine site: K273)
How it was run: as §1

[42] = molecular target: UniProt P08729 (lysine site: K296)
How it was run: as §1

[43] = molecular target: UniProt P08729 (lysine site: K326)
How it was run: as §1

[44] = molecular target: UniProt P08729 (lysine site: K331)
How it was run: as §1

[45] = molecular target: UniProt P08729 (lysine site: K353)
How it was run: as §1

[46] = molecular target: UniProt P08913 (lysine site: K190)
How it was run: as §1

[47] = molecular target: UniProt P50895 (lysine site: K482)
How it was run: as §1

[48] = molecular target: UniProt P50895 (lysine site: K531)
How it was run: as §1

[49] = molecular target: UniProt Q6ZS17 (lysine site: K71)
How it was run: as §1

WLS (lysine site: K161) = WLS (lysine site: K161) (UniProt Q5T9L3)
How it was run: as §1

WLS (lysine site: K168) = WLS (lysine site: K168) (UniProt Q5T9L3)
How it was run: as §1

YWHAB (lysine site: K70) = YWHAB (lysine site: K70) (UniProt P31946)
How it was run: as §1

YWHAZ (lysine site: K85) = YWHAZ (lysine site: K85) (UniProt P63104)
How it was run: as §1

Chain of SNAP23 (lysine site: K64) (O00161 whole entry): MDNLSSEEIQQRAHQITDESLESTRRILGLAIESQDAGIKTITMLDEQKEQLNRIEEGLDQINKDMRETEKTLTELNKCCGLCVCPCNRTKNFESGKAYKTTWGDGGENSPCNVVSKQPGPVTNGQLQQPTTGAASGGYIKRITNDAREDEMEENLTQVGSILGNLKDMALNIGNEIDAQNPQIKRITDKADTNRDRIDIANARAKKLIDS
Chain of PHB (lysine site: K240) (P35232 whole entry): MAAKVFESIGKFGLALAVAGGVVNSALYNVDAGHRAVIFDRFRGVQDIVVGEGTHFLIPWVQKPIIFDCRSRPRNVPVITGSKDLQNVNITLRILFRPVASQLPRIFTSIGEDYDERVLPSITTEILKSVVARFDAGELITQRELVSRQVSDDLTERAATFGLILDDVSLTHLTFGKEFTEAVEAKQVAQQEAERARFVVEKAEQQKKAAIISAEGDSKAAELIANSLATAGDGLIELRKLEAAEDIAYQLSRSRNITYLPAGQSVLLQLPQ
Chain of CSDE1 (lysine site: K307) (O75534 whole entry): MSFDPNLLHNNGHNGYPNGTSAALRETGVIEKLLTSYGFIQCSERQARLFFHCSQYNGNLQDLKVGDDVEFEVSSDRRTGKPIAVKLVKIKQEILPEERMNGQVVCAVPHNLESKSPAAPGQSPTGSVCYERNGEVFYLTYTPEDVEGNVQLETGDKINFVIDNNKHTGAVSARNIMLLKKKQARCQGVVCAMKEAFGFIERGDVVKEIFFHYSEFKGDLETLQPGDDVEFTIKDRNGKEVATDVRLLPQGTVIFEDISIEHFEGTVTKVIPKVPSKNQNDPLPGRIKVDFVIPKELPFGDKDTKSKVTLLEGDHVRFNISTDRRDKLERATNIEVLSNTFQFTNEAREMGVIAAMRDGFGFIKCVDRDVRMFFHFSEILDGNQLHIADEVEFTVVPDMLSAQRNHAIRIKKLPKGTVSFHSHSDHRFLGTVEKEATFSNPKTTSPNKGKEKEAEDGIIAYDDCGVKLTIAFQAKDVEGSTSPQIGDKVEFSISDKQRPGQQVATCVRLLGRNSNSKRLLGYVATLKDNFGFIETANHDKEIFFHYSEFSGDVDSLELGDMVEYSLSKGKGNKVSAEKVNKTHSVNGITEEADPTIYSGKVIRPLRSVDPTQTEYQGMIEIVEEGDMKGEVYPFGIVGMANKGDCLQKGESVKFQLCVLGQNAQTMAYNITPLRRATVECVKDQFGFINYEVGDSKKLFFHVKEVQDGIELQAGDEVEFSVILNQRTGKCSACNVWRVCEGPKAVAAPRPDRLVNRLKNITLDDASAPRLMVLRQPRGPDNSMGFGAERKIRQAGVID
Chain of PODXL (lysine site: K385) (O00592 whole entry): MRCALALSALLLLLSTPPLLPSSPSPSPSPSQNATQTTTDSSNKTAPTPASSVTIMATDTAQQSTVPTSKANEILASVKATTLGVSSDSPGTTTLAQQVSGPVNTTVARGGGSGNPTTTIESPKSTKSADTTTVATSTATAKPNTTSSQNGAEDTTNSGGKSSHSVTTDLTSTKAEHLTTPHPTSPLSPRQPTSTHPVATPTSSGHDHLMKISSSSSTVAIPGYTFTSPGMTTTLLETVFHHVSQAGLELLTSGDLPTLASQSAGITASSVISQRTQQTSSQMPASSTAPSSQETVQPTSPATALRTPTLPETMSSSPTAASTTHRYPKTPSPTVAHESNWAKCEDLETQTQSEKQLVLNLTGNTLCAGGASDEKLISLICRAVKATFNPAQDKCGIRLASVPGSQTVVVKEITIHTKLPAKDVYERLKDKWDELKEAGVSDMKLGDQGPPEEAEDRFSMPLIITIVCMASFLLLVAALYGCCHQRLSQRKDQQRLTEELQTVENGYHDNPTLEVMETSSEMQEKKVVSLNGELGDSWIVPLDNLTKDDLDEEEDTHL
Chain of PODXL (lysine site: K394) (O00592 whole entry): as above
Chain of PODXL (lysine site: K418) (O00592 whole entry): as above
Chain of PODXL (lysine site: K422) (O00592 whole entry): as above
Chain of PODXL (lysine site: K444) (O00592 whole entry): as above
Chain of PTPRK (lysine site: K227) (Q15262 whole entry): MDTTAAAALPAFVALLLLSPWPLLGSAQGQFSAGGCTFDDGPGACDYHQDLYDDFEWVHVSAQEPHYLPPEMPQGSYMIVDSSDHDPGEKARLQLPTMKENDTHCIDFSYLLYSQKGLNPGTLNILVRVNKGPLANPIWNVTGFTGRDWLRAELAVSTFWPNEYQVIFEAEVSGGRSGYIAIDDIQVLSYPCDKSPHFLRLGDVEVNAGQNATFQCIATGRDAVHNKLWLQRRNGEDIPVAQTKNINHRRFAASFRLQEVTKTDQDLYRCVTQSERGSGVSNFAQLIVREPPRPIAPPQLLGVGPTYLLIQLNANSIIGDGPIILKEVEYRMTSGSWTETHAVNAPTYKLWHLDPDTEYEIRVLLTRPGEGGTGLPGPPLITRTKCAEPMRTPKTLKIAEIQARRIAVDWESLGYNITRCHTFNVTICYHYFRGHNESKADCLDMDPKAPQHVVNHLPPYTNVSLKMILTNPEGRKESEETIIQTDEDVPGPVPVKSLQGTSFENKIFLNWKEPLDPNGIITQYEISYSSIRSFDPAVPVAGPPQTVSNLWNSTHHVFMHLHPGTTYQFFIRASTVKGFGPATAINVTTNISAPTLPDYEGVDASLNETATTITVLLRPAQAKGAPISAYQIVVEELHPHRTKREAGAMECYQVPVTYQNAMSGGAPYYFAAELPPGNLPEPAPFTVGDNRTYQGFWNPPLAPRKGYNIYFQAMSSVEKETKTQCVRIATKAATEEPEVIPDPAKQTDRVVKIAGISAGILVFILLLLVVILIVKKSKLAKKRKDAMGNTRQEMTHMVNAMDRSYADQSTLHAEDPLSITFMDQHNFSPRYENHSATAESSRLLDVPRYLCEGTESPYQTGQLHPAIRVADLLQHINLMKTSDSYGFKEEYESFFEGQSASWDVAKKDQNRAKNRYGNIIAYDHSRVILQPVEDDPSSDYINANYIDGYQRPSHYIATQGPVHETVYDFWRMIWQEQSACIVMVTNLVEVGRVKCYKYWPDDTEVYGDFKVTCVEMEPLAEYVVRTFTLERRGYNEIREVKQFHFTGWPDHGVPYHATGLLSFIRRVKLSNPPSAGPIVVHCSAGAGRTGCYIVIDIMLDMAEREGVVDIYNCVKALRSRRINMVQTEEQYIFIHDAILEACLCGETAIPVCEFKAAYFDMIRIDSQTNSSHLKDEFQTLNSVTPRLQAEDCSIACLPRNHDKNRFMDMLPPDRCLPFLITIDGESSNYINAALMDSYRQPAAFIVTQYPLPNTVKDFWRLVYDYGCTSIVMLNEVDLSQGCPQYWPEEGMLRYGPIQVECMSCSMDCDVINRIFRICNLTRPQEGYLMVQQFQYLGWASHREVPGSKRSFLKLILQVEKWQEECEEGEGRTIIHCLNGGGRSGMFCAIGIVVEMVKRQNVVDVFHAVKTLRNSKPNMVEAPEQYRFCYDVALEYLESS
Chain of PTPRK (lysine site: K244) (Q15262 whole entry): as above
Chain of PTPRK (lysine site: K262) (Q15262 whole entry): as above
Chain of PTPRK (lysine site: K394) (Q15262 whole entry): as above
Chain of PTPRK (lysine site: K397) (Q15262 whole entry): as above
Chain of PTPRK (lysine site: K722) (Q15262 whole entry): as above
Chain of WLS (lysine site: K161) (Q5T9L3 whole entry): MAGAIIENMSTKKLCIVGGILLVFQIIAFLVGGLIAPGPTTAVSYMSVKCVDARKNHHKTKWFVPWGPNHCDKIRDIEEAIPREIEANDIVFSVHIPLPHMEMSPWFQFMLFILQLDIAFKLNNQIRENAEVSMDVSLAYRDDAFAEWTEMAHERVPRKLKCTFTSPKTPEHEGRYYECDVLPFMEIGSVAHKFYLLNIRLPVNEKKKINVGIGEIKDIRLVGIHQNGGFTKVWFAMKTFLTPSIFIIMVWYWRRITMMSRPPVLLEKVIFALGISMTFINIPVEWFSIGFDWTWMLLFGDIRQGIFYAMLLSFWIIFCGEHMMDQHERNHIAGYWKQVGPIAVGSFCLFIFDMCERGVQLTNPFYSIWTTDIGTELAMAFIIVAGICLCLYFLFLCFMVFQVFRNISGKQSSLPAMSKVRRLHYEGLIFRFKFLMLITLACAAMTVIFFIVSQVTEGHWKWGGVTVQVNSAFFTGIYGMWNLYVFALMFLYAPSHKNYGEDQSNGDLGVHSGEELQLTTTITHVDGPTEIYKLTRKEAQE
Chain of WLS (lysine site: K168) (Q5T9L3 whole entry): as above
Chain of UniProt P50895 (lysine site: K482) (P50895 whole entry): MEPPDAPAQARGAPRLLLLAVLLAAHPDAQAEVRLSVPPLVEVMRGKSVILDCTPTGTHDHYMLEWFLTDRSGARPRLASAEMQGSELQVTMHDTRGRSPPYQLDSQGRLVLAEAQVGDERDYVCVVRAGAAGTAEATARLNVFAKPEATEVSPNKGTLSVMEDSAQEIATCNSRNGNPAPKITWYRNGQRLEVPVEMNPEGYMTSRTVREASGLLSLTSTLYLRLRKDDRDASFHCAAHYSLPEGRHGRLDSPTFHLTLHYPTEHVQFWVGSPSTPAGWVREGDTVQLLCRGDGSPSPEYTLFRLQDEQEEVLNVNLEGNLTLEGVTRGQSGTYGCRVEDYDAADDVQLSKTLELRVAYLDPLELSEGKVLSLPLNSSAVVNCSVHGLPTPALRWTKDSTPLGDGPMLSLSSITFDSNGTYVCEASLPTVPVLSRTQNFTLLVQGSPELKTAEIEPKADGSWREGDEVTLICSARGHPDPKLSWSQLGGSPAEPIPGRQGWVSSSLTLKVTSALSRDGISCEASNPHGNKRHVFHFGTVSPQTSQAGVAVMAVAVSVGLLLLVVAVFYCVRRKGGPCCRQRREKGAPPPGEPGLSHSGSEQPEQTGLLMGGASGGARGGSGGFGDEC
Chain of UniProt P50895 (lysine site: K531) (P50895 whole entry): as above

## C#CCNC(=O)CCSSCCC(=O)NCCc1ccc(C=O)c(C=O)c1
[1]
  lysine labeling ratio R10:1: 6.28
ACLY (lysine site: K272)
  lysine labeling ratio R10:1: 2.72
ACLY (lysine site: K780)
  lysine labeling ratio R10:1: 1.27 (active)
ACLY (lysine site: K836)
  lysine labeling ratio R10:1: 3
ACLY (lysine site: K968)
  lysine labeling ratio R10:1: 4.07
ACLY (lysine site: K978)
  lysine labeling ratio R10:1: 2.77
[2]
  lysine labeling ratio R10:1: 2.98
[3]
  lysine labeling ratio R10:1: 1.51 (active)
[4]
  lysine labeling ratio R10:1: 0.81 (active)
[5]
  lysine labeling ratio R10:1: 1.18 (active)
BSG (lysine site: K264)
  lysine labeling ratio R10:1: 2.59
CALR (lysine site: K159)
  lysine labeling ratio R10:1: 1.52 (active)
CALR (lysine site: K360)
  lysine labeling ratio R10:1: 5.32
CALR (lysine site: K64)
  lysine labeling ratio R10:1: 2.12
CAV1 (lysine site: K47)
  lysine labeling ratio R10:1: 1.22 (active)
CDC37 (lysine site: K60)
  lysine labeling ratio R10:1: 2.43
[6]
  lysine labeling ratio R10:1: 1.59 (active)
CSTB (lysine site: K91)
  lysine labeling ratio R10:1: 4.21
[7]
  lysine labeling ratio R10:1: 0.745 (active)
[8]
  lysine labeling ratio R10:1: 1.99 (active)
GART (lysine site: K251)
  lysine labeling ratio R10:1: 5.53
[9]
  lysine labeling ratio R10:1: 6.19
[10]
  lysine labeling ratio R10:1: 2.84
[11]
  lysine labeling ratio R10:1: 3.88
[12]
  lysine labeling ratio R10:1: 6.93
[13]
  lysine labeling ratio R10:1: 3.03
[14]
  lysine labeling ratio R10:1: 3.29
[15]
  lysine labeling ratio R10:1: 4.46
[16]
  lysine labeling ratio R10:1: 1.72 (active)
MDH2 (lysine site: K185)
  lysine labeling ratio R10:1: 3.9
[17]
  lysine labeling ratio R10:1: 2.58
[18]
  lysine labeling ratio R10:1: 0.864 (active)
PHB (lysine site: K240)
  lysine labeling ratio R10:1: 1.3 (active)
[19]
  lysine labeling ratio R10:1: 9.63
[20]
  lysine labeling ratio R10:1: 0.785 (active)
[21]
  lysine labeling ratio R10:1: 2.7
[22]
  lysine labeling ratio R10:1: 0.841 (active)
[23]
  lysine labeling ratio R10:1: 2.06
[24]
  lysine labeling ratio R10:1: 0.957 (active)
[25]
  lysine labeling ratio R10:1: 0.563 (active)
[26]
  lysine labeling ratio R10:1: 3.07
[27]
  lysine labeling ratio R10:1: 1.58 (active)
[28]
  lysine labeling ratio R10:1: 4.25
[29]
  lysine labeling ratio R10:1: 7.37
[30]
  lysine labeling ratio R10:1: 3.52
[31]
  lysine labeling ratio R10:1: 2.01
[32]
  lysine labeling ratio R10:1: 4.06
[33]
  lysine labeling ratio R10:1: 0.82 (active)
[34]
  lysine labeling ratio R10:1: 1.8 (active)
[35]
  lysine labeling ratio R10:1: 3.68
[36]
  lysine labeling ratio R10:1: 4.79
[37]
  lysine labeling ratio R10:1: 4.2
[38]
  lysine labeling ratio R10:1: 1.47 (active)
[39]
  lysine labeling ratio R10:1: 4.28
TPBG (lysine site: K328)
  lysine labeling ratio R10:1: 1.99 (active)
TPBG (lysine site: K76)
  lysine labeling ratio R10:1: 2.54
[40]
  lysine labeling ratio R10:1: 0.603 (active)
[41]
  lysine labeling ratio R10:1: 3.39
[42]
  lysine labeling ratio R10:1: 3.6
[43]
  lysine labeling ratio R10:1: 5.31
[44]
  lysine labeling ratio R10:1: 5.69
[45]
  lysine labeling ratio R10:1: 9.28
[46]
  lysine labeling ratio R10:1: 2.31
[47]
  lysine labeling ratio R10:1: 1.94 (active)
[48]
  lysine labeling ratio R10:1: 2.47
[49]
  lysine labeling ratio R10:1: 5.33
WLS (lysine site: K161)
  lysine labeling ratio R10:1: 9.23
WLS (lysine site: K168)
  lysine labeling ratio R10:1: 5.48
YWHAB (lysine site: K70)
  lysine labeling ratio R10:1: 3.41
YWHAZ (lysine site: K85)
  lysine labeling ratio R10:1: 3.38
